Hit rate of the full screen: of about 400,000 compounds, about 5,500 (1.4%) were called active. About 9% were inconclusive and are not listed. Many of the other results were omitted from the sample, so actives are more common in it than they were. Unmarked numbers belong to inactive results. The call rests on the fitted dose curve; in most records, active means well fitted cell-killing curve with a large enough effect; inconclusive means small, poorly fitted or top-dose-only effect, or effect the other way; inactive means flat fitted curve, though single readings scatter.
On the % scale 0 is the no-effect control and ±100 the full control effect; potency means the concentration at half of the fitted maximal effect.

The assay can be described thus: qHTS assay for MDR1-selective chemotherapeutics: Primary screen using the parental adenocarcinoma cell KB-3-1. Further: nearly all actives have a fitted effect of over 60% in size. Conditions: KB-3-1 viability, CellTiter-Glo ATP luminescence, 72 h; series mostly up to 46.1 µM; activity change, negative = cytotoxic: at the top concentration. Summed up:
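Parental KB-3-1 adenocarcinoma cells in phenol-red-free DMEM with 10% FBS were pin-treated with compounds at several concentrations, incubated 72 h at 37 °C, and viability read by CellTiter-Glo luminescence; concentration-effect curves were fitted after normalization.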
As for `OCCNc1ncnc2oc(-c3ccco3)c(-c3ccco3)c12`, the “activity change, negative = cytotoxic” value is -17.6%. The same measure, in the same setting: to `Cc1cc(Cl)ccc1NC(=S)N1CCC(C(N)=O)(N2CCCCC2)CC1` belongs 2.27%; to `O=C(Nc1ccc(-c2nc3ccccc3[nH]2)cc1)c1ccncc1`, -9.06%.

As to `Cc1nc2sc(C(=O)c3ccccc3)c(N)c2c2c1CCCC2`, the Potency is 23.1 µM (active). With `COc1ccc(-n2c(SCC(=O)Nc3ccc(Cl)c(C)c3)nc3n[nH]c(C)c3c2=N)cc1`, the “activity change, negative = cytotoxic” value was -0.218%.

For the compound `COc1cc(OC)cc(C(=O)NCCc2csc3nc(-c4ccccc4F)nn23)c1`, the “activity change, negative = cytotoxic” value is -3.67%. Regarding `CCOc1ccc(N=C2NC(=O)S/C2=C\c2ccc(O)cc2)cc1`, the “activity change, negative = cytotoxic” value is -1.86%.

Take `Cc1ccc(-n2c(SCC(=O)Nc3cccc(F)c3)nc3c(oc4ccccc43)c2=O)cc1C`: the Potency result was “inactive”. Still for that read-out and setting: to `COc1cc(/C=C2\Oc3ccc(C#Cc4ccc(O)cc4)cc3C2=O)cc(OC)c1` belongs 16.4 µM (active). `O=C(c1cc(Cl)cc(Cl)c1)N1CCC(=O)N(C(COCc2ccccc2)Cc2ccccc2)CC1` (stereo not given): the “activity change, negative = cytotoxic” value is -53.7%. `COc1ccc(Cl)cc1NC(=O)CSc1nc2ccccc2c2nc(-c3ccccc3)nn12`: the “activity change, negative = cytotoxic” value is 3.72%. Turning to `COc1ccc(Cc2nc3ccc(C(=O)NCc4ccccc4Cl)cc3o2)cc1`, the “activity change, negative = cytotoxic” value is -13.2%.

For the compound `CC(C)C(=O)Nc1cccc(NC(=S)NC(=O)C(c2ccccc2)c2ccccc2)c1`, the Potency is 20.6 µM (active). Turning to `COc1cccc(OC)c1C(=O)N1CCN(Cc2ccccc2F)CC1`, the “activity change, negative = cytotoxic” value is -19.9%.

Take `COc1ccccc1-c1cc(NC(C)=O)c2ncc(-c3ccc(F)cc3)n2c1`: the “activity change, negative = cytotoxic” value was 0%. With `COc1cccc(C(=O)NCc2ccc3c(c2)CCN3C(=O)c2ccncc2)c1`, the “activity change, negative = cytotoxic” value was 4.3%. On the same count and under the same terms, the value for `O=C(Cn1c(=O)n(Cc2ccco2)c(=O)c2ccccc21)NCC1CCCO1` (stereo not given) was 7.23%. For the compound `CCOc1ccc(N(CC)S(=O)(=O)N2CCCC(C(=O)NCc3ccc(SC)cc3)C2)cc1` (stereo not given), the “activity change, negative = cytotoxic” value is -13.9%. Consider `Cc1c(-c2nsc(NC(=O)c3cccc(Cl)c3)n2)nnn1-c1ccccc1C(F)(F)F`, for which the Potency was 23.1 µM (active). On to `CCCCc1c(-c2ccc(Br)cc2)ncn1CCc1ccccc1OC`, for which the Potency is 16.4 µM (active). Turning to `CC1(C)N=C(N)NC(Nc2ccc(Cl)cc2)=N1`, the “activity change, negative = cytotoxic” value is -13.3%.

As for `Cc1ccc(CS(=O)(=O)c2ncc(Cl)c(C(=O)Nc3nnc(C)s3)n2)cc1`, the Potency was 20.6 µM (active).

For the compound `CCOC(=O)CSC1=Nc2ccccc2C2=NC(CCC(=O)NCc3ccc(F)cc3)C(=O)N12` (stereo not given), the “activity change, negative = cytotoxic” value is 27.5%. In the case of `O=[N+]([O-])c1ccc(C=Nc2ccc(Cl)cc2Cl)s1`, the Potency was 16.4 µM (active). Consider `CCN(C(=O)COc1ccc(C(=O)c2ccccc2)cc1)c1ccccc1`, for which the “activity change, negative = cytotoxic” value was 19.5%.

On to `O=C1C=C(c2ccnc3cc(Cl)ccc23)C[C@@H](c2ccc3c(c2)OCO3)C1`, for which the Potency was 23.1 µM (active).

For the compound `CC1=NNC(=O)C1CCC(=O)N/N=C\c1ccc(Cl)c(Cl)c1` (stereo not given), the “activity change, negative = cytotoxic” value was 23.2%. In the case of `COc1ccc(NC(C)=O)cc1NC(=O)CN1CCN(c2ccc(F)cc2)CC1`, the “activity change, negative = cytotoxic” value is 1.07%. As for `Cc1cccc(NC(=S)N2CCC(C(=O)c3ccc(F)cc3)CC2)c1`, the “activity change, negative = cytotoxic” value was -11.4%. Still for that read-out and setting: the value for `CCOC(=O)c1c(NC(=O)c2cc(-c3ccc(Cl)cc3)on2)sc2c1CCCC2` was 8.01%.

Regarding `COc1ccc(C(=O)NCC(c2ccc(N(C)C)cc2)N2CCc3ccccc32)c(OC)c1` (stereo not given), the “activity change, negative = cytotoxic” value is -0.938%. For `COc1cccc(-c2cnc3c(NC(C)=O)cc(-c4cccc(NC(C)=O)c4)cn23)c1`, the “activity change, negative = cytotoxic” value is 0%. The same measure, in the same setting: the value for `O=C(Nc1ccc2nc(SCCOc3ccccc3)sc2c1)c1ccco1` was 4.12%; that for `O=C(c1ccc(Oc2ccc(Cl)cc2)c([N+](=O)[O-])c1)N1CCCC1` was -4.08%; that for `CCOC(=O)c1cc2c(=O)n3ccccc3nc2n(Cc2ccco2)c1=NC(=O)c1ccc(F)cc1` was 13.8%.

In the case of `Cc1ccc(C)c(N2C(=O)N(Cc3c(F)cccc3Cl)c3ccccc3S2(=O)=O)c1`, the “activity change, negative = cytotoxic” value was -18.6%. The same measure, in the same setting: to `COc1ccccc1/C=C/C=N/n1c(-c2ccc(Cl)cc2Cl)n[nH]c1=S` belongs 4.22%; to `Cc1ccc([N+](=O)[O-])cc1S(=O)(=O)N1CCCN(C)CC1`, 13.9%; to `Cc1cccc(C)c1NC(=O)CNC(=O)c1c(C)nn(-c2ccccc2)c1C`, -8.93%. Same read-out and setting: the value for `O=C(Nc1ccc2c(c1)OCO2)c1cc(-c2cccc(Cl)c2)on1` was 17.7%. For `Cc1nnc(N2CCC(C(=O)Nc3ccc(F)cc3)CC2)c2nn(-c3ccc(Cl)cc3)c(C)c12`, the “activity change, negative = cytotoxic” value is -4.85%. With `CCOC(=O)c1c(C)[nH]c(C)c1S(=O)(=O)N1CCCC(C(=O)NCc2ccccc2Cl)C1` (stereo not given), the “activity change, negative = cytotoxic” value is 2.01%. The same measure, in the same setting: to `CCn1c(SCC(=O)NC2CC2)nnc1-c1ccccc1OC` belongs -6.53%. Consider `CCOC(=O)N1CCN(S(=O)(=O)c2ccc(C(=O)Nc3ccc(F)cc3F)cc2)CC1`, for which the Potency is 4.61 µM (active).

In the case of `CC1(C)CCSC(/C=C/c2ccccc2)=N1`, the Potency was 14.6 µM (active). `CCCOC(=O)c1[nH]c2c(c1C)C(=O)CC(c1cccs1)C2` (stereo not given): the Potency was 0.651 µM (active). On to `Cc1ccc(S(=O)(=O)N2CCN(C)CC2)cc1`, for which the “activity change, negative = cytotoxic” value was 0.612%. Turning to `COc1ccc(CNC(=O)c2cc3c(=O)[nH]c4ccc(C)cc4c3s2)c(OC)c1`, the “activity change, negative = cytotoxic” value was 5.62%. In the case of `CCc1cccc(NC(=O)CN(C)S(=O)(=O)c2ccc3[nH]c4c(c3c2)CCCC4)c1`, the “activity change, negative = cytotoxic” value is -20.9%. Still for that read-out and setting: the value for `COc1ccc(S(=O)(=O)Nc2cc(C)on2)cc1NC(C)=O` was 0.0056%.

The values are drawn from PubChem BioAssay AID1347075 (National Center for Advancing Translational Sciences (NCATS), 2019).
